# Her2 expr inh = Her2 kinase expression inhibition. P04626. SKBR-3 HER2 protein level, AlphaScreen, 18-24 h; active compounds read low. HER2 level % of control, % at 10 µM. hit rate 0.69% among 65,000. AID 645;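 active = HER2 level under 5% of the carrier-only control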;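 note: 100% = DMSO carrier and 0% = 500 nM PU-H71 HSP90 inhibitor; lower value means stronger loss of Her2 protein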
# M1 antag = M1 muscarinic receptor (rat) antagonism | P08482 | CHO-M1 cells, Fluo-4 calcium, ACh EC80 antagonist mode; active compounds read low | B-score at 10 µM | hit rate 3.4% among 64,000 | AID 628;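 active = calcium fluorescence response, raw or row-and-column corrected B-score, differing from the plate sample mean either way at a set confidence level, mostly lower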
# Target sequence (P08482 whole entry, looked up): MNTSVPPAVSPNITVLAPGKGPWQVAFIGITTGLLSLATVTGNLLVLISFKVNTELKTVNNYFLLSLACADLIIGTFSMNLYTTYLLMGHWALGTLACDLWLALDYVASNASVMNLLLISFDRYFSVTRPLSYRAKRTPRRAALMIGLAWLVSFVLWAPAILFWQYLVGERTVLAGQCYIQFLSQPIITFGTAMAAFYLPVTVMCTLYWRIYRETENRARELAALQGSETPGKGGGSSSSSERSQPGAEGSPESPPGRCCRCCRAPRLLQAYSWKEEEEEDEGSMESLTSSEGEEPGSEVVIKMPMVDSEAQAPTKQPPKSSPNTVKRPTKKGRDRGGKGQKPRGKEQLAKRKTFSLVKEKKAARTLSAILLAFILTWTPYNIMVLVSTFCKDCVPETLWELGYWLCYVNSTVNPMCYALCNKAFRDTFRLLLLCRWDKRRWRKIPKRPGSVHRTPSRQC
# Cav32 inh = blocks human Cav3.2 T-type calcium channel; hit rate 4% among 100,000; Cav3.2-expressing cells, Fluo-4 calcium fluorescence FDSS; active compounds read low; B-score at 10 µM;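 active = single-dose well whose peak fluorescence ratio is a statistical outlier from its plate by either plate-standardised score or position-corrected B-score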
# PLAP act = activates human placental alkaline phosphatase; P05187; purified PLAP enzyme, luminescent substrate read-out; active compounds read high; activation fold at 20 µM; hit rate 1.2% among 96,000; in the data active = activation fold above about 2
# M1 agonist = M1 muscarinic receptor agonism; CHO-M1 cells, Fluo-4 calcium fluorescence, agonist mode; active compounds read high; B-score at 10 µM; hit rate 3% among 64,000; AID 626;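 active = fluorescence rise, raw or as B-score row- and column-corrected plate score, outside the 99.7% band of its plate's samples, either direction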
# * marks the source's active call; other numbers are inactive results; . = no result given. The list is not random: actives were taken first. Their share in the collection is about 7.9%.
SMILES,Her2 expr inh,M1 antag,Cav32 inh,PLAP act,M1 agonist
Cc1ccc(S(=O)(=O)N2CCCC(NC(=O)N3CCN(c4ccccc4)CC3)C2)cc1 (stereo not given),102.7,1.15,-4.43*,1,0.433
CCOc1ccc2[nH]c(=O)c(CN(Cc3ccc(F)cc3)C(=O)c3ccco3)cc2c1,60.9,-1.33,-4.31*,1,0.377
O=C(Nc1cccc(Cl)c1)N1CCN2C(=O)c3ccccc3C12c1ccccc1 (stereo not given),.,.,-6.64*,1.2,.
Cc1noc(C)c1S(=O)(=O)Nc1ccc(C(=O)N2CCN(c3cccc(Cl)c3)CC2)cc1,.,.,-2.35,1.8,.
CCOC(=O)COc1ncn(-c2ccccc2)n1,.,.,1.95,0.9,.
Cc1ccc(O)c(-c2cc(C(F)(F)C(F)F)[nH]n2)c1,89.5,0.00601,-2.62,2*,3.33
Cc1cc(C)c2cc(CN(Cc3ccc4c(c3)OCO4)Cc3nnnn3Cc3ccco3)c(=O)[nH]c2c1,77.3,0.176,-0.982,1.6,-0.384
COc1ccc(Cc2nnc(SCC(=O)N3CCN(c4ccccc4)CC3)o2)cc1,102.1,-0.00759,-0.316,1,-1.49
NC1=NC2(CCC(c3ccccc3)CC2)n2c(nc3ccccc32)N1 (stereo not given),100.8,-0.204,.,2.8*,0.106
Cc1ccc(C)c(N2CCN(S(=O)(=O)c3ccc4c(c3)CCC(=O)N4)CC2)c1,76.6,1.31,-2.85,1,1.98
CCC(CO)n1c(SCc2cc(=O)oc3cc(C)ccc23)nc2ccccc2c1=O (stereo not given),.,.,-3.48,2.7*,.
CCCCNC(=O)Nc1nnc(-c2ccccc2)o1,.,.,1.15,2.1*,.
O=C(c1cc2ccccc2oc1=O)N(Cc1ccccc1)Cc1ccc2c(c1)OCO2,.,.,-6.15*,.,.
C=CCNC(=S)NNC(=O)c1ccc2c(c1)OCO2,.,.,0.703,2.2*,.
CCCc1nnc(NC(=O)COC(=O)c2cc(C)nc3ccccc23)s1,.,.,-4.34,1,.
CCOC(=O)c1sc(NC(=O)CSc2n[nH]c(-c3ccccc3)n2)c(C#N)c1C,46.5,0.0239,.,1.7,-1.33
COCCn1nnnc1C(c1cccs1)N1CCN(c2cccc(C(F)(F)F)c2)CC1 (stereo not given),.,.,-5.4*,1.2,.
CC1CCN(c2ccccc2NC(=S)NC(=O)c2cccs2)CC1,.,.,-6.27*,1,.
Cn1c(NCc2ccco2)nc2c1c(=O)n(Cc1ccc(Cl)cc1)c(=O)n2C,57.7,0.989,-0.022,1,-1.04
O=C(CSc1nnc(CNc2ccc(F)cc2)o1)N1c2ccccc2Sc2ccccc21,.,.,-5.49*,1.3,.
O=C(Nc1ccc(N2CCCC2)cc1)c1ccc(Br)o1,97.0,0.58,-0.0656,1.2,-0.418
O=C(NCc1ccco1)c1ccc2c(c1)C(=O)c1ccccc1-2,92.1,-0.135,-0.235,1.6,1.24
Cc1ccc(CSc2nc3ccccc3c(=O)n2Cc2ccco2)cc1,.,.,-4.56*,.,.
CCCCNC(=O)Nc1nnc(-c2ccc(OCC)cc2)o1,.,.,-0.878,1.1,.
N#CCSc1nnc(COc2ccc3ccccc3c2)o1,88.9,-0.796,-0.658,1.4,-1.15
SMILES,Her2 expr inh,M1 antag,Cav32 inh,PLAP act,M1 agonist
Cc1cc(C)c2nc(N3CCCN(C(=O)c4cnccn4)CC3)c(C#N)cc2c1,86.1,0.398,1.63,1.4,-0.317
CC(/C=N/NC(=O)c1ccc(Br)cc1)=C\c1ccccc1,.,.,-0.0115,1,.
Brc1ccccc1-c1nnc(CSc2nnnn2-c2ccccc2)o1,131.6,0.585,-0.672,2.1*,0.869
CCOC(=O)c1cnc2c(C(=O)OC)cccc2c1NCc1ccco1,141.3,-1.29,-0.0352,1.5,-0.925
O=c1[nH]c(CN(CCO)CCO)nc2c1C1(CCCCC1)Cc1ccccc1-2,96.5,0.382,-10.6*,.,1.03
CN(Cc1ccccc1)C(=O)CN(c1ccc(F)cc1)S(=O)(=O)c1ccc2c(c1)OCCO2,.,.,-5.04*,.,.
Cc1cccc(Nc2nc(-c3ccccn3)cs2)n1,-20.9*,0.139,-3.56*,0.8,0.375
CCCC12CN3CC(CCC)(CN(C1)C3C(O)C(O)C(O)CO)C2=O (stereo not given),88.8,-0.763,-0.0333,1,-0.224
Cn1c(CSc2ncn[nH]2)nc2ccccc21,139.1,0.0354,0.751,2.8*,0.0144
Cc1cc2c(cc(C(=O)N3CCC(C(=O)NC4CCCC4)CC3)n2Cc2c(F)cccc2Cl)o1,58.3,0.0635,-5.72,.,6.2*
CCc1ccc(NC(=O)CC2C(=O)N(c3cccc(C)c3)C(=O)N2C2CC2)cc1 (stereo not given),.,.,-0.205,.,.
Nc1nc(SCC(=O)Nc2cc(-c3ccccc3)nn2-c2ccccc2)n[nH]1,.,.,0.941,.,.
O=C(COc1ccc(Cl)cc1Cl)NC(=O)N1CCOCC1,89.6,0.979,-0.0826,0.9,-0.47
Cc1cc(C)c(C#N)c(SCC2COc3ccccc3O2)n1 (stereo not given),77.2,0.192,-4.73,1.1,-0.669
CSc1sc(C(=O)NN)c2c1C(O)CCC2 (stereo not given),.,.,-2.23,.,.
Cc1nc(CSc2ccc(Cl)cc2)cc(NCc2ccccc2)n1,.,.,-8.31*,1.8,.
C/C(=N\NC(=O)C1CCCN(S(=O)(=O)c2ccccc2)C1)c1ccncc1 (stereo not given),.,.,4.06*,1.1,.
C=COCCNC(=O)Nc1ccc(Cl)cc1Cl,107.5,-0.00885,-1.04,0.8,-0.0765
Cc1ccc(C)c(S(=O)(=O)N2CCN(C(=O)Cn3c(C(F)(F)F)nc4ccccc43)CC2)c1,.,.,-0.00529,1,.
Cc1cc(S(=O)(=O)Nc2c(C(=O)O)[nH]c3ccccc23)ccc1F,100.9,-0.739,-0.48,2*,2.22
COc1ccc(CNCc2cc3c(C(C)(C)C)nn(-c4ccccc4)c3[nH]c2=O)cc1,.,.,-1.69,2.5*,.
COc1ccc(-c2nnc3ccc(SCC(=O)N4CCN(c5ccccc5)CC4)nn23)cc1OC,84.7,-0.131,.,.,6.01*
CC(c1ccccc1)N1C(=O)c2ccc(C(=O)NCc3ccco3)cc2C1=O (stereo not given),81.0,0.134,-3.9*,.,-0.259
C1CCC(c2nn3c(-c4n[nH]c5c4CCC5)nnc3s2)CC1,91.0,0.0433,0.724,2.3*,-0.158
COCCOC(=O)c1[nH]c2c(c1C)C(=O)CC(c1cc(OC)ccc1OC)C2 (stereo not given),70.2,0.673,-0.00023,0.9,0.441
SMILES,Her2 expr inh,M1 antag,Cav32 inh,PLAP act,M1 agonist
Cc1ccc(OCCN2CCN(C(=O)CCC(=O)Nc3nnc(C)s3)CC2)cc1,112.8,-0.768,-0.434,.,-1.06
O=C(COc1ccc(-c2ccccc2)cc1)N1CCN(S(=O)(=O)Cc2ccccc2)CC1,.,.,-0.0976,1.3,.
CCCCN(CC)CCCNC(=O)C1c2ccccc2C(=O)N(C)C1c1cn(C)c2ccccc12 (stereo not given),.,.,0.218,2*,.
COc1cc2c(cc1OC)CN(c1ccc(-c3ccccc3OC)nn1)CC2,-3.7*,-0.81,-2.17,1.4,1.33
[N-]=[N+]=CC(=O)CC(c1ccccc1)N1C(=O)c2ccccc2C1=O (stereo not given),-28.1*,-0.0969,.,2*,0.515
O=S1(=O)C=C(Sc2nnc(-c3ccccc3)o2)c2ccccc21,-9.4*,0.359,.,1.1,-0.231
